Bioassay records as filed in PubChem.
Rows were chosen to be rich in hits. Some 31% of all compounds tested hit in one or more screens of this group.
PLAP activator: PLAP enzyme activators, biochemical, luminescence, HTS | activation fold at 20 µM | Alkaline phosphatase, placental type (Homo sapiens), P05187 | 1.2% of 96,000 active | purified PLAP enzyme, luminescent substrate read-out; stronger effect = higher value; in the data active means activation fold above about 2
CYP2C9 inh: blockers of cytochrome P450 2C9 activity – biochemical, luminescence, ADME assay, primary screen. 20% of 96,000 active. inhibition, % at 5 µM. P11712. CYP2C9 Supersomes, luciferin-H conversion;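 active means blocking of liver enzyme CYP2C9 beyond about 50% at 5 µM, limit read from the data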
CYP2C19 inh: blockers of cytochrome P450 2C19 activity – biochemical, luminescence, ADME assay, primary screen; P33261; CYP2C19 Supersomes, luciferin-H EGE luminescence, 30 min; inhibition, % at 5 µM; 21% of 96,000 active; AID 778, 2007;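 active means CYP2C19 inhibition above a set limit at 5 µM in the primary screen, cut at about 50% in these data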
Target sequence (P33261 whole entry, looked up): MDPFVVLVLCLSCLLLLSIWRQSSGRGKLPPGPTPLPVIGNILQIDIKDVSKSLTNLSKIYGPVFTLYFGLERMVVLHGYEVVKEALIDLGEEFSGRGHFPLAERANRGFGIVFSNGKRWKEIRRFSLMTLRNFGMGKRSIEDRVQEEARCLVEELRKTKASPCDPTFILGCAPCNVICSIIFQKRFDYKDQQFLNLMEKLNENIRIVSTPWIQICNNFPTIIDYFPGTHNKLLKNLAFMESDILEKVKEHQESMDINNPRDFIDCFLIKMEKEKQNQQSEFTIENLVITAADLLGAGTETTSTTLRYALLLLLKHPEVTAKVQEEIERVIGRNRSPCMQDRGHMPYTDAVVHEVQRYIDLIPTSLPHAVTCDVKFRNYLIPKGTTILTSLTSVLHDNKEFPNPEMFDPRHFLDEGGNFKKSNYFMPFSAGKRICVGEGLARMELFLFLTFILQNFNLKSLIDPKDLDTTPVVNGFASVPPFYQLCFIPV
CYP2C9 activ: human CYP2C9 activators, primary screen, biochemical, luminescence | Cytochrome P450 2C9 (Homo sapiens), P11712 | recombinant CYP2C9, luciferin-H conversion; stronger effect = higher value; factor 1 = untreated enzyme, 0 = blocked | activation factor at 5 µM | 1.4% of 96,000 active | AID 1024, 2008;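 active means activation factor of 2 or more for CYP2C9 at a 5 µM dose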
CYP2C19 act: human CYP2C19 activators, primary screen, biochemical, luminescence; Cytochrome P450 2C19 (Homo sapiens), P33261; recombinant CYP2C19, luciferin-H EGE luminescence; stronger effect = higher value; 0 = fully inhibited enzyme, 1 = untreated enzyme; activation factor at 5 µM; 96,000 tested, under 10 active; AID 1025, 2008;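 active means activation factor of at least 2 at 5 µM in the primary screen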
A number is an active result; - = inactive.

SMILES	PLAP activator	CYP2C9 inh	CYP2C19 inh	CYP2C9 activ	CYP2C19 act
CCC(CC)C(=O)Nc1c(C)n(C)n(-c2ccccc2)c1=O	-	51	-	-	-
O=C(O)c1c(Cl)c(Cl)c(Cl)c(Cl)c1C(=O)N1CCOCC1	-	-	-	-	-
O=C(COc1ccc(Br)cc1)N1CCC(c2ccccc2)C1 (stereo not given)	-	-	88.1	-	-
Cc1oc(C(C)(C)C)cc1C(=O)Nc1cccc(/C=C/C(=O)O)c1	-	-	-	-	-
Cc1ccc(CS(=O)(=O)CCC(=O)NCCCN2CCCC2=O)cc1	-	-	-	-	-
CN(C)S(=O)(=O)N1CCN(C(=O)c2ccccc2)CC1	-	-	-	-	-
Cc1ccc(S(=O)(=O)NCc2ccco2)c(C)c1C	-	-	56.0	3.5	-
CCC(=O)N(Cc1cc2cc(C)c(C)cc2[nH]c1=O)C1CCCCC1	-	69.2	80.6	-	-
CCn1cnc2scc(-c3ccccc3)c2c1=O	-	-	-	-	-
CC1CCN(S(=O)(=O)c2ccc(C(=O)OCc3ccc4c(c3)OCO4)cc2)CC1	-	-	-	-	-
C=CCn1c(SCC(=O)Nc2nccs2)nnc1-c1cc2cccc(OC)c2o1	-	-	-	-	-
O=C(c1cccc(Cl)c1)N1CCN(Cc2ccccc2F)CC1	-	79	97	-	-
CC(C)NC(=O)C1CCN(Cc2cnn(-c3ccccc3)c2-n2cccc2)CC1	-	-	-	-	-
NC(=O)c1ccsc1NC(=O)COc1ccccc1	-	65	-	-	-
O=C(Cc1ccc(-n2cccc2)cc1)NC1CCCCC1	-	68.8	55.4	-	-
CCOc1ccc2nc(NCCNC(=O)C(C)C)c(C)cc2c1	-	94	77	-	-
CCO/C(C)=C1\C(=O)Nc2ccccc21	-	-	-	-	-
COc1ccc(C2c3c(oc4ccccc4c3=O)C(=O)N2Cc2ccncc2)cc1 (stereo not given)	-	59	-	-	-
Cc1cccc(C(=O)N/N=C/c2ccncc2)c1	-	-	64.1	-	-
COc1ccccc1NS(=O)(=O)c1ccc(NC(=O)c2nc3ncccn3n2)cc1	-	-	-	-	-
C=CCOC(=O)COc1ccc2c(C)c(CC)c(=O)oc2c1	-	-	64	-	-
CCCN(C(=O)c1ccccc1N)c1c(C)n(C)n(-c2ccccc2)c1=O	-	-	-	-	-
Cc1cc(=O)oc2ccc(OCC(=O)N(Cc3ccc(F)cc3)Cc3ccco3)cc12	-	89	86	-	-
CCNc1nc(NC(C)C)nc(Oc2ccc(OCCOc3ccc(C)cc3)nn2)n1	-	-	-	-	-
O=C(CNc1ccc(Br)cc1)c1ccccc1	-	-	77	-	-
SMILES	PLAP activator	CYP2C9 inh	CYP2C19 inh	CYP2C9 activ	CYP2C19 act
CSc1nncn1/N=C/c1cc(Cl)ccc1F	-	-	-	-	-
Cc1cc(NC(=O)CS(=O)(=O)c2cn(Cc3cccc(F)c3)c3ccccc23)no1	-	72	57	-	-
COCCCNC(=S)NC1CC2CCCC(C1)N2Cc1ccco1 (stereo not given)	-	-	-	-	-
c1ccc(-c2ccc(OCCOCCn3cncn3)cc2)cc1	-	67.0	94.7	-	-
Cc1ccc(NCC(=O)N/N=C/c2cc3ccccc3nc2Cl)cc1	-	54	-	-	-
Cc1n[nH]c(C)c1C(=O)CC1(O)C(=O)N(CCc2ccccc2)c2ccc(Cl)cc21 (stereo not given)	-	95	99	-	-
CSCCC1C(C#N)=C(N)Oc2n[nH]c(-c3cccs3)c21 (stereo not given)	-	55	-	-	-
Cn1cnnc1SCC(=O)NC(=O)NC1CCCC1	-	-	-	-	-
CC1=C(CC(=O)c2ccccc2)C(=O)c2ccccc2C1=O	-	67.5	62.7	-	-
CCCCCCOC(=O)/C=C/c1c(C)[nH]c(=O)[nH]c1=O	-	-	-	-	-
Cc1ccccc1-c1nc2ccccc2c(=O)n1/N=C/c1ccccc1[N+](=O)[O-]	-	-	-	-	-
C(=N\n1cnnc1)/c1ccc2ncccc2c1	-	-	57	-	-
CCOC(=O)/C=c1\s/c(=C\c2c(OC)ccc3ccccc23)c(=O)n1CC(=O)NCC1CCCO1 (stereo not given)	-	-	56.6	-	-
COc1ccc(-c2nc(C#N)c(NCCCN(C)C)o2)cc1OC	-	-	-	-	-
